In PubChem BioAssay (EPA / NIEHS):
Calls of active or inactive are those of the source. How the source made its calls: active means hit-call score of the fitted dose curve at least 0.9, where 1 is the maximum; inactive means score below 0.9.

Assays:
[1] = ATG_GLI_CIS: Attagene CIS-FACTORIAL HepG2 Assay for human Zinc Finger Protein GLI1 (AID 2282945); settings: HepG2, Attagene cis-factorial reporter mRNA, GLI element; actives raise or lower the signal
Procedure, shortened: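 Transiently transfected HepG2 cells report endogenous transcription factor activity via cis-element-driven reporter units. After 24 h compound exposure, reporter mRNA was measured by RT-PCR with capillary electrophoresis; bidirectional fitting against DMSO baseline.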

[2] = target: Bile acid receptor (Homo sapiens) (UniProt Q96RI1); assay: ATG_IR1_CIS: Attagene CIS-FACTORIAL HepG2 Assay for human Nuclear Receptor Subfamily 1 Group H Member 4 (NR1H4), IR1 submotif (AID 2282946); settings: IR1 reporter transcription, actives raise or lower the signal
Procedure, shortened: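 HepG2 cells transiently transfected with multiple cis-promoter-driven reporter units to measure endogenous transcription factor activity; 24 h exposure. Reporter mRNA read by RT-PCR, FAM labelling, HpaI digestion and capillary electrophoresis. Bidirectional fit versus DMSO.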

[3] = ATG_GRE_CIS: Attagene CIS-FACTORIAL HepG2 Assay for human Glucocorticoid Response Elements (GRE) (AID 2282947); settings: HepG2 GRE cis-reporter, Attagene multiplex mRNA; actives raise or lower the signal
Procedure, shortened: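 Transiently transfected HepG2 cells carrying GRE cis-reporter units (endogenous TF activity) dosed 24 h; reporter mRNA quantified by RT-PCR, 6-FAM labelling, HpaI digestion and capillary electrophoresis. Bidirectional fit versus DMSO baseline.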

[4] = ATG_ISRE_CIS: Attagene CIS-FACTORIAL HepG2 Assay for human Interferon Regulatory Factor 1 (IRF1) binding to an Interferon-Stimulated Response Element (ISRE) (AID 2282948); settings: HepG2 ISRE cis-reporter (Attagene), mRNA transcription readout; actives raise or lower the signal
Procedure, shortened: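 Quantitation relies on labelled RT-PCR fragments separated by capillary electrophoresis. Human HepG2 cells bearing cis-promoter reporter constructs were treated 24 h; DMSO served as baseline for bidirectional fitting.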

[5] = ATG_M_32_CIS: Attagene CIS-FACTORIAL HepG2 Assay for M32 Transcription Factor (Internal Marker) (AID 2282949); settings: HepG2 Attagene cis-factorial M32 reporter, mRNA; actives raise or lower the signal;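 further: background control marker of the multiplexed CIS panel rather than a real target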
Procedure, shortened: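 Fluorescent capillary electrophoresis peaks of HpaI-digested, FAM-labelled RT-PCR reporter products give the signal. Source: transiently transfected human liver HepG2 cells, 24 h after chemical dosing; bidirectional fitting against DMSO.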

[6] = ATG_M_06_CIS: Attagene CIS-FACTORIAL HepG2 Assay for M06 Transcription Factor (Internal Marker) (AID 2282950); settings: HepG2 Attagene CIS-FACTORIAL M06 internal marker reporter; actives raise or lower the signal
Procedure, shortened: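 Cells (HepG2, transiently carrying cis-driven reporter units) receive chemical for 24 h before RNA isolation. Reporter cDNA is PCR-amplified, FAM-labelled by primer extension, HpaI-digested and sized on a capillary analyser.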

[7] = target: Hypoxia-inducible factor 1-alpha (Homo sapiens) (UniProt Q16665); assay: ATG_HIF1a_CIS: Attagene CIS-FACTORIAL HepG2 Assay for human Hypoxia Inducible Factor 1 (HIF1A) (AID 2282951); settings: HepG2 Attagene cis-factorial HIF1a reporter transcription; actives raise or lower the signal
Procedure, shortened: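 Dosed 24 h, transfected HepG2 cells yielded total RNA whose reporter transcripts were RT-PCR-amplified and sized by capillary electrophoresis using fluorescent labelling; DMSO defined baseline, with gain and loss of signal both fitted.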

[8] = target: Hepatocyte nuclear factor 6 (Homo sapiens) (UniProt Q9UBC0); assay: ATG_HNF6_CIS: Attagene CIS-FACTORIAL HepG2 Assay for human Hepatocyte Nuclear Factor 6 (HNF6) (AID 2282952); settings: HepG2 Attagene cis-factorial HNF6 reporter transcription; actives raise or lower the signal
Procedure, shortened: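 HepG2, transient MRTU transfection (cis promoters); 24 h chemical exposure; total RNA → oligo(dT) RT → PCR → 6-FAM labelling → HpaI cut → CE; bidirectional fit vs DMSO.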

[9] = target: Heat shock factor protein 1 (Homo sapiens) (UniProt Q00613); assay: ATG_HSE_CIS: Attagene CIS-FACTORIAL HepG2 Assay for human Heat Shock Transcription Factor 1 (HSE) (AID 2282953); settings: HepG2 HSE cis-reporter, Attagene RNA transcription; actives raise or lower the signal
Procedure, shortened: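 Liver-derived HepG2 cells carry transiently introduced multiple reporter units governed by cis promoters. Reporter RNA measured 24 h post-dose through reverse transcription, PCR amplification, fluorescent labelling and capillary electrophoresis, normalised to DMSO.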

[10] = ATG_MRE_CIS: Attagene CIS-FACTORIAL HepG2 Assay for human Metal Responsive Element (MRE) (AID 2282954); settings: HepG2 MRE cis-reporter transcription, Attagene multiplex; actives raise or lower the signal
Procedure, shortened: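 HepG2 cells transiently transfected with cis-element-driven reporter units; mRNA measured 24 h after dosing. Reporter transcripts quantified by RT-PCR, FAM labelling, HpaI digestion and capillary electrophoresis; bidirectional fit versus DMSO.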

[11] = ATG_PBREM_CIS: Attagene CIS-FACTORIAL HepG2 Assay for human Phenobarbital-responsive Enhancer Module (PBREM) (AID 2282955); settings: HepG2 PBREM cis-reporter, Attagene multiplexed transcription; actives raise or lower the signal
Procedure, shortened: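 Transfected liver-derived HepG2 cells exposed 24 h; PBREM reporter transcript quantified via RT-PCR and capillary electrophoresis, with activity in either direction referenced to DMSO.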

[12] = target: Paired box protein Pax-6 (Homo sapiens) (UniProt P26367); assay: ATG_Pax6_CIS: Attagene CIS-FACTORIAL HepG2 Assay for human Paired Box 6 (PAX6) (AID 2282956); settings: HepG2 CIS-FACTORIAL PAX6 reporter transcription, RNA readout; actives raise or lower the signal
Procedure, shortened: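 After twenty-four hours of chemical exposure, transfected HepG2 cells are harvested for RNA. Cis-promoter reporter transcripts are amplified, fluorescently labelled and sized by capillary electrophoresis, with gain and loss of signal scored against DMSO.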

[13] = ATG_PXRE_CIS: Attagene CIS-FACTORIAL HepG2 Assay for human Pregnane X Receptor Element (PXRE) (AID 2282957); settings: HepG2 Attagene CIS-FACTORIAL PXRE reporter, mRNA; actives raise or lower the signal
Procedure, shortened: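 Transfect HepG2 with MRTUs (cis promoter elements); dose chemical, incubate 24 h; isolate RNA, RT with oligo(dT), PCR, 6-FAM label, HpaI cut, CE. Gain/loss fit vs DMSO.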

[14] = ATG_PPRE_CIS: Attagene CIS-FACTORIAL HepG2 Assay for human Peroxisome Proliferator-activated Response Element (PPRE) (AID 2282958); settings: HepG2 PPRE cis-element reporter, Attagene transcription factor profiling; actives raise or lower the signal
Procedure, shortened: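 Measured endpoint: PPRE-controlled reporter mRNA, detected by RT-PCR and capillary electrophoresis fluorescence, from transiently transfected HepG2 cells 24 h after dosing. Curves fitted in both directions using DMSO baseline.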

[15] = ATG_RORE_CIS: Attagene CIS-FACTORIAL HepG2 Assay for human RAR-related Orphan Receptor Element (RORE) (AID 2282959); settings: HepG2 Attagene cis-factorial RORE reporter, mRNA; actives raise or lower the signal
Procedure, shortened: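 Transiently transfected HepG2 reporter cells were treated 24 h. Reporter transcripts were detected by RT-PCR and capillary electrophoresis, with bidirectional fitting against DMSO.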

[16] = ATG_Sox_CIS: Attagene CIS-FACTORIAL HepG2 Assay for human SRY-box transcription factor (SOX) (AID 2282960); settings: HepG2 Attagene cis-factorial SOX reporter, mRNA; actives raise or lower the signal
Procedure, shortened: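 Gain- or loss-of-signal endpoint, fitted bidirectionally with DMSO as negative control. Based on reporter mRNA from transfected HepG2 cells harvested 24 h post-treatment and quantified via RT-PCR and capillary electrophoresis.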

[17] = target: Transcription factor Sp1 (Homo sapiens) (UniProt P08047); assay: ATG_Sp1_CIS: Attagene CIS-FACTORIAL HepG2 Assay for human Specificity Protein 1 (Sp1) (AID 2282961); settings: HepG2 Sp1 cis-reporter transcription, actives raise or lower the signal
Procedure, shortened: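 Endpoint reflects endogenous Sp1 transcriptional activity, not an exogenous fusion protein: HepG2 cells with transfected cis-regulated reporters, 24 h dosing, RT-PCR/capillary electrophoresis mRNA read-out, DMSO-normalised bidirectional fit.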

[18] = ATG_SREBP_CIS: Attagene CIS-FACTORIAL HepG2 Assay for human Sterol Regulatory Element Binding (SREBP) (AID 2282962); settings: HepG2 Attagene cis-factorial SREBP reporter, mRNA; actives raise or lower the signal
Procedure, shortened: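 Twenty-four hours after chemical dosing of transfected HepG2 cultures, reporter RNA was converted to cDNA, amplified, end-labelled with 6-FAM and resolved by capillary electrophoresis. Responses were fitted relative to DMSO.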

[19] = target: Signal transducer and activator of transcription 3 (Homo sapiens) (UniProt P40763); assay: ATG_STAT3_CIS: Attagene CIS-FACTORIAL HepG2 Assay for human Signal Transducer and Activator of Transcription 3 (STAT3) (AID 2282963); settings: HepG2, Attagene cis-factorial STAT3 reporter transcription; actives raise or lower the signal
Procedure, shortened: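 HepG2 cells transiently transfected with multiple cis-element-driven reporter units report endogenous transcription factor activity. After 24 h compound exposure, reporter mRNA is measured by RT-PCR, 6-FAM labelling, HpaI digestion and capillary electrophoresis. Fitted bidirectionally versus DMSO.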

[20] = ATG_TA_CIS: Attagene CIS-FACTORIAL HepG2 Assay for human TA Basal Promoter (AID 2282964); settings: HepG2 Attagene CIS-factorial TA basal promoter reporter; actives raise or lower the signal
Procedure, shortened: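 Background internal-marker endpoint from a 52-component HepG2 cis-reporter panel. Cells treated 24 h; reporter transcripts quantified via RT-PCR and CE fluorescence against DMSO baseline.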

Measured: AC50

Transcription factor Sp1 (Homo sapiens), sequence (P08047 whole entry, looked up, the tested form may be a part): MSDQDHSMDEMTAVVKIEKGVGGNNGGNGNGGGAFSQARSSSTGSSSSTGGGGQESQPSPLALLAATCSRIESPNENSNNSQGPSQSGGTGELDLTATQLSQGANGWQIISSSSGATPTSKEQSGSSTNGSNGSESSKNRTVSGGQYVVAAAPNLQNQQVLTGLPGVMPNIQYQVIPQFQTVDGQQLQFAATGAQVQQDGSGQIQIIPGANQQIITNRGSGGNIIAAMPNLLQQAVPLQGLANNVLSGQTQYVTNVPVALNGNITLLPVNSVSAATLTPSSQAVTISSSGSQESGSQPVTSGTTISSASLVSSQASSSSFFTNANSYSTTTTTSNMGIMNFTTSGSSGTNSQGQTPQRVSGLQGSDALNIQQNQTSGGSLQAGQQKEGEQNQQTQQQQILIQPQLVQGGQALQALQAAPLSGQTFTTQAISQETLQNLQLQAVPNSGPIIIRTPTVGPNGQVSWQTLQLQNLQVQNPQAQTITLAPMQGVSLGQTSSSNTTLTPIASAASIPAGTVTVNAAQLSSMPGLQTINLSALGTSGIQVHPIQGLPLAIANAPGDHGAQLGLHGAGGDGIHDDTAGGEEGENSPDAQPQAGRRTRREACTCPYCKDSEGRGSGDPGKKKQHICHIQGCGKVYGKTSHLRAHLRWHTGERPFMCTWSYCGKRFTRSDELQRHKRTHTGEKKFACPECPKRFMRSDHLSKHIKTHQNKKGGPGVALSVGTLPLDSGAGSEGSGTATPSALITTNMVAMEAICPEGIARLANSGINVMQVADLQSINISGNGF
Hypoxia-inducible factor 1-alpha (Homo sapiens), sequence (Q16665 whole entry, looked up): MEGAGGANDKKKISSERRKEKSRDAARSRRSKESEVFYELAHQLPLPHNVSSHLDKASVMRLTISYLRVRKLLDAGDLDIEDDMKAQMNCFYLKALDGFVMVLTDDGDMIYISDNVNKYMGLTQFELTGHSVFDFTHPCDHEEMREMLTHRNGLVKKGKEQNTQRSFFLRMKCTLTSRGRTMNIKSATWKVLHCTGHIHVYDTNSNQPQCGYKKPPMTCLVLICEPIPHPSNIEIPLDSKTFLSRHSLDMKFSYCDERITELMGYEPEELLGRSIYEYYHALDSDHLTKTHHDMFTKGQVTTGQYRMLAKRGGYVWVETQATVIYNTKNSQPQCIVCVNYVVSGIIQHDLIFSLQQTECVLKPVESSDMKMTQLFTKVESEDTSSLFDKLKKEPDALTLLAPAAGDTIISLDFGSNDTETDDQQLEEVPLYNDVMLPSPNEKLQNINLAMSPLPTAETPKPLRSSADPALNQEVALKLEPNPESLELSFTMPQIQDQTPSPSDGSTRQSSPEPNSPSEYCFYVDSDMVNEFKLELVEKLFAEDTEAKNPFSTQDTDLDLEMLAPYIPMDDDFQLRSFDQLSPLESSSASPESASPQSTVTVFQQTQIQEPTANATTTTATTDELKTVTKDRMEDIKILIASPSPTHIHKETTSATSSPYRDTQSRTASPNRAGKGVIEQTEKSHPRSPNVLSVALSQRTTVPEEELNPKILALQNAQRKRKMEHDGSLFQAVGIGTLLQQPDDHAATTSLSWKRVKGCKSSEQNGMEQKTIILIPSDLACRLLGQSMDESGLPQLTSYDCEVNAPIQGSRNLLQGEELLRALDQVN
Signal transducer and activator of transcription 3 (Homo sapiens), sequence (P40763 whole entry, looked up): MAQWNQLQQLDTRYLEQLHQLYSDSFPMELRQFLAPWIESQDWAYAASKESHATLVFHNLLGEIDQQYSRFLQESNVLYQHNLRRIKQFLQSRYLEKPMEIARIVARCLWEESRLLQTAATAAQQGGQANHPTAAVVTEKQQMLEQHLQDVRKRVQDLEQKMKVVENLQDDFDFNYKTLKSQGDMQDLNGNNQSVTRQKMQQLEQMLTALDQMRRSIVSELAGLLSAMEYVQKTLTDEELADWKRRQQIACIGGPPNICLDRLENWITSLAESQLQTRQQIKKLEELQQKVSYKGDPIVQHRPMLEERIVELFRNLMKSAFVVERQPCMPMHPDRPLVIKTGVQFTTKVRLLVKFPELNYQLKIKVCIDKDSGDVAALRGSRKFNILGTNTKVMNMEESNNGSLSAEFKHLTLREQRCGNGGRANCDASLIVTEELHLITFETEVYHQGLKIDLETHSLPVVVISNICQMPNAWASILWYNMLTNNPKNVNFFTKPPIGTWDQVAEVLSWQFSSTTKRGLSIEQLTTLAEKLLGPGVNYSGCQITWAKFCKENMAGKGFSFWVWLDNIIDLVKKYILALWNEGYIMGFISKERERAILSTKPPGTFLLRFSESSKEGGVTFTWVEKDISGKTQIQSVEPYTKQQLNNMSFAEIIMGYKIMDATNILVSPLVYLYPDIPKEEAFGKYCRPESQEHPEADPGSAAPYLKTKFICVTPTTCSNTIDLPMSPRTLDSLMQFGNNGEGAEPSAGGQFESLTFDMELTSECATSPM
Paired box protein Pax-6 (Homo sapiens), sequence (P26367 whole entry, looked up): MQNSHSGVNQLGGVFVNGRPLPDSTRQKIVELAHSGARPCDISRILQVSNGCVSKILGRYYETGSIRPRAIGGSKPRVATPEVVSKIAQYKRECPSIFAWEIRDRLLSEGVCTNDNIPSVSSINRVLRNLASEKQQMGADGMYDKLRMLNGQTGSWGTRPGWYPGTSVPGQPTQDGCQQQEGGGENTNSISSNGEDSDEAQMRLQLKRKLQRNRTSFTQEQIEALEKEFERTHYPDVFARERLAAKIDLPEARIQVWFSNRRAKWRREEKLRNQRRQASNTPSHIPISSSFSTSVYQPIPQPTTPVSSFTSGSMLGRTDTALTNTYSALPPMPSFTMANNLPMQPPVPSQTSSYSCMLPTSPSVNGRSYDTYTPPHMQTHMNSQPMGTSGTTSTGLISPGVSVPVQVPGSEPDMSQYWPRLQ
Heat shock factor protein 1 (Homo sapiens), sequence (Q00613 whole entry, looked up): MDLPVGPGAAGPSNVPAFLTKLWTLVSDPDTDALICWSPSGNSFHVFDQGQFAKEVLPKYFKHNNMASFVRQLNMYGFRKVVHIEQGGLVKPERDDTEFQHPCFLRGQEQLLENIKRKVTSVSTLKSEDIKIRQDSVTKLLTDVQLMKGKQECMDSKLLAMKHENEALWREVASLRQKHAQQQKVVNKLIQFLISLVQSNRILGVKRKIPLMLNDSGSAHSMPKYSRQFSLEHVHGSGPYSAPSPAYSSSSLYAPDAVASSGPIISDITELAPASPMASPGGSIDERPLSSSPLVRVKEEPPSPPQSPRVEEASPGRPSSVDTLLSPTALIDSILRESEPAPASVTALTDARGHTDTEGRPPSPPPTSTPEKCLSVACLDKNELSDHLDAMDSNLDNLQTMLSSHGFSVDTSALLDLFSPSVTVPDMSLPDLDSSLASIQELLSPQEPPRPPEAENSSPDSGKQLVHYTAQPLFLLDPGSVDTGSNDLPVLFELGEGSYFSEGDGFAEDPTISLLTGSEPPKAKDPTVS
Bile acid receptor (Homo sapiens), sequence (Q96RI1 whole entry, looked up): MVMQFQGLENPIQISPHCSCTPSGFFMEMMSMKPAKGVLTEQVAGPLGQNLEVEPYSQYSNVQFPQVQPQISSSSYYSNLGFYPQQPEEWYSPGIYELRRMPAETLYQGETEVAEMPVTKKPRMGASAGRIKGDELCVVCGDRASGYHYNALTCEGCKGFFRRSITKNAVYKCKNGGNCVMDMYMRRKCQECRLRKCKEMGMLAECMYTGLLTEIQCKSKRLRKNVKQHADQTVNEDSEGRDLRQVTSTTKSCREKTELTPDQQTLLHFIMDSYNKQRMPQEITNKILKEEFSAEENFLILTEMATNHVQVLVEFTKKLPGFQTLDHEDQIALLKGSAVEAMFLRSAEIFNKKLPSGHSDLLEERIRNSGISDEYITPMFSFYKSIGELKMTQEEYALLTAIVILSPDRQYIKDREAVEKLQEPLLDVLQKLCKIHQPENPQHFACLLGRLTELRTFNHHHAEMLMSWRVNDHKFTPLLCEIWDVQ
Hepatocyte nuclear factor 6 (Homo sapiens), sequence (Q9UBC0 whole entry, looked up): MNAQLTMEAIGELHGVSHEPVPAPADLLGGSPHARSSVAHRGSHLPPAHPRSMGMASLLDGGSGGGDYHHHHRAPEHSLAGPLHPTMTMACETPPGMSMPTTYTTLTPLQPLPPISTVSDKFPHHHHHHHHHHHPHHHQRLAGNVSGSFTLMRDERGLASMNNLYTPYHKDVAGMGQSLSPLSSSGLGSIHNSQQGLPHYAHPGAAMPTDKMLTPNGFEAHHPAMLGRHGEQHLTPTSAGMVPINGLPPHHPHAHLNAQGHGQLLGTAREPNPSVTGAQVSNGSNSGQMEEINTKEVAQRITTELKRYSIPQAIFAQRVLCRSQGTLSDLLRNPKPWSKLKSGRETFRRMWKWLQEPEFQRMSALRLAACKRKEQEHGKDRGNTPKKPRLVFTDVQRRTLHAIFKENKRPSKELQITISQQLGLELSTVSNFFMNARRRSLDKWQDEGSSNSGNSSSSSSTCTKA

CC(C)C(=O)OCC=Cc1ccccc1
active: [13] 16.4 µM
inactive: all other assays above

O=S1(=O)CC(Cl)(Cl)C(Cl)(Cl)C1
active: [2] 5.49 µM | [4] 1.37 µM | [10] 6.29 µM | [12] 5.97 µM
not listed: [11] | [16]
inactive: all other assays above

CC(CO)(CO)[N+](=O)[O-]
not listed: [9] | [11]
inactive: all other assays above

COc1ccc2[nH]cc(CCNC(C)=O)c2c1
not listed: [7] | [14] | [16] | [19]
inactive: all other assays above

CN(C)c1ccc(C=O)cc1
inactive: all assays above

CCc1cccc(O)c1
active: [13] 28.1 µM
not listed: [3] | [18]
inactive: all other assays above

Cc1cc(O)c(C)c(C)c1O
active: [13] 9.14 µM
not listed: [2] | [15]
inactive: all other assays above

Cc1ccccc1S
active: [2] 55.7 µM | [9] 113 µM | [10] 102 µM | [12] 60.4 µM | [13] 19.7 µM | [16] 103 µM | [17] 80.3 µM | [18] 41.7 µM
not listed: [3] | [7] | [14] | [15]
inactive: all other assays above

C1COCO1
not listed: [2] | [15]
inactive: all other assays above

CCCCCCCCCCCCCC(=O)OCC
not listed: [2] | [18] | [19]
inactive: all other assays above

CC(C)(C)c1ccc(S)cc1
active: [13] 6.36 µM
not listed: [2] | [18] | [19]
inactive: all other assays above

C=C1CC[C@H]2O[C@]2(C)CC[C@@H]2[C@@H]1CC2(C)C
not listed: [2] | [14]
inactive: all other assays above

CCC(=O)OCC=Cc1ccccc1
active: [13] 33.1 µM
not listed: [2]
inactive: all other assays above

CCOC(=O)COC(=O)c1ccccc1C(=O)OCC
active: [13] 50.1 µM
not listed: [2]
inactive: all other assays above

Cc1cccc(O)c1
not listed: [2]
inactive: all other assays above
